High-throughput results deposited in PubChem by National Center for Advancing Translational Sciences (NCATS).
Sampled rows, rich in hits. Any-hit rate of the full collection: about 14%.
AID923: qHTS Assay for Allosteric/Competitive Inhibitors of Caspase-1: Spectroscopic Profiling in AFC Spectral Region; compound fluorescence, AFC spectral region (405/520 nm); Potency, µM (top dose mostly 57.5 µM), without a hit: top-dose fluorescence increase, hits mostly activators; 1.1% of 75,000 active; note: potency is the fitted concentration of half-maximal effect; 0% is about no effect
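Titrations up to 57 uM read every 20 sec for 3 min (405/520 nm) with 50 nM caspase 1 and 5 uM Ac-WEHD-AFC, pH 7.5 HEPES buffer. Fluorescence-vs-time intercept gave baseline, scaled against on-plate AFC standard.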
A350 autofl: A350 region autofluorescence; Compound autofluorescence, 340/450 nm, Alexa 350 dye-equivalents; stronger effect = higher value; max dye-equivalent concentration, M; 11% of 59,000 active; in the data active = max dye-equivalent concentration above about 10 nM; inconclusive = mostly about 1.1 nM to 9.6 nM
CRE Fsk mod: modulators of forskolin-stimulated CRE signaling in CHO cells; 2.5% of 71,000 active; CHO CRE-bla reporter (cAMP response element driving beta-lactamase), forskolin EC10, beta-lactamase ratio; Potency, µM (highest dose often 38.2 µM), for inactives: at the top dose activity change, negative = inhibition, most hits filed as activators; active = well fitted activation curve with a large enough effect in the signal ratio, with a control signal flat, not every such curve was filed as active; inconclusive = small, poorly fitted or top-dose-only effect, or effect the other way, or a change in a side signal; the % refers to the signal ratio; note: potency is the fitted concentration of half-maximal effect; % of control where 0% means no effect
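Forskolin analogue NKH 477 at EC10 stimulated CRE-driven beta-lactamase in CHO cells alongside compound dilution series. Beta-lactamase was measured with CCF4, excitation 405 nm, emission ratio 460/530 nm.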
HADH2 inh: inhibitors of human HADH2 dehydrogenase | AID 886 | 3.4% of 73,000 active | recombinant HADH2, NADH fluorescence, beta-hydroxybutyryl-CoA | Q99714 | Potency, µM (top dose mostly 57.1 µM), for the others: at the top dose activity change, negative = inhibition, hits mostly inhibitors; note: potency is the fitted concentration of half-maximal effect; % is set by controls: 0 for no effect and ±100 for the full control effect; nearly all actives have a fitted effect of over 60% in size
Target sequence (Q99714 whole entry, looked up, one chain of several): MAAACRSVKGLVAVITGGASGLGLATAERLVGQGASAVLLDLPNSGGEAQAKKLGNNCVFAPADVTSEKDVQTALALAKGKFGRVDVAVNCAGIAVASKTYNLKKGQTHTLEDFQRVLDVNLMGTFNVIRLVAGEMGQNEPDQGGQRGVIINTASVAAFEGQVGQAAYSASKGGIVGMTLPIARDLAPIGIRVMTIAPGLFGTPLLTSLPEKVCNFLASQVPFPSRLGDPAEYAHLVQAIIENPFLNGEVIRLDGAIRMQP
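NADH fluorescence (ex 360/em 450 nm) read every 30 s for 4 min; activity taken as last-minus-first time point difference. Enzyme 20 nM, NAD+ 1 mM, beta-hydroxybutyryl-CoA 90 uM, pH 9.0 Tris buffer.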
4-MU autofl: compound fluoresces in the 4-MU spectral region; max dye-equivalent concentration, M; compound autofluorescence, 340/450 nm, 4-MU equivalents; stronger effect = higher value; AID 589; 11% of 59,000 active; in the data active = max dye-equivalent concentration above about 10 nM; inconclusive = mostly about 1.1 nM to 9.6 nM
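Compounds in 100 mM Tris, pH 8.0, sat 15 min at room temperature before fluorescence was read at 340 nm excitation/450 nm emission; a per-plate six-point 4-MU standard curve converted signals to dye-equivalent concentration at each compound concentration.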
HSD17B inhib: HSD17B dehydrogenase inhibition; recombinant HSD17B10, NADH fluorescence kinetic; Q99714; AID 893; 7.6% of 75,000 active; Potency, µM (series often up to 57.1 µM), for the others: top-dose activity change, negative = inhibition, usual class: inhibitors;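 note: the protocol describes HADH2 (HSD17B10) and not the HSD17B4 of the title; potency is the fitted concentration of half-maximal effect; % is set by controls: 0 for no effect and ±100 for the full control effect; nearly all actives have a fitted effect of over 70% in size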
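Activity followed as NADH fluorescence increase (ex 360, em 450 nm) every 30 seconds for 4 min, using final 90 uM beta-hydroxybutyryl CoA and 1 mM NAD+. Recombinant His-tagged enzyme, 20 nM, pH 9.0 Tris buffer, 15 min compound preincubation.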
* = called active by the depositor; [ ] = another dose, or the depositor's remark. Unless noted, calls come from the whole dose curve; as a rule, active = well fitted curve in the direction sought with a large enough effect; inconclusive = small, poorly fitted or top-dose-only effect, or another doubt; inactive = no such curve, though single readings can be large; an effect the other way counts as inactive or inconclusive.

O=C1c2ccccc2N[C@H](c2cc(Cl)cc(Cl)c2O)N1CCc1ccccn1 was read as AID923 -3.1%[11.5 µM], A350 autofl inconclusive, CRE Fsk mod 3.1%[7.6 µM], HADH2 inh 4.2%[11.4 µM], 4-MU autofl inconclusive and HSD17B inhib 2.6%[11.4 µM].
For O=C(CSc1nc(Nc2ccccc2)nc(N2CCOCC2)n1)N1CCc2ccccc21 the results were AID923 1.5%, A350 autofl inactive, CRE Fsk mod 3.98µM*, HADH2 inh 20.3%, 4-MU autofl inactive and HSD17B inhib 22.2%.
For Cc1ccc(OCCn2c(NC(=O)c3ccco3)nc3ccccc32)cc1 the results were AID923 0.6%, A350 autofl inconclusive, CRE Fsk mod 17.9%, HADH2 inh 23.2%, 4-MU autofl inconclusive and HSD17B inhib 6.31µM*.
c1coc(CSCc2cn3cccnc3n2)c1 was read as AID923 0.5%, A350 autofl inconclusive, CRE Fsk mod -4.0%, HADH2 inh 8.1%, 4-MU autofl inconclusive and HSD17B inhib -26.9%.
Screening CCC(=O)N1CCN(c2ccc(NC(=O)c3cc4ccccc4o3)cc2Cl)CC1 returned AID923 1.1%, A350 autofl inactive, CRE Fsk mod inconclusive, HADH2 inh 5.5%, 4-MU autofl inconclusive and HSD17B inhib 25.1µM*.
For CCOc1ccc2[nH]c(=O)c(CN(CCO)C(=O)c3ccc(Br)cc3)cc2c1 the results were AID923 -0.2%, A350 autofl 8.01e-08M*, CRE Fsk mod 12.3%, HADH2 inh inconclusive, 4-MU autofl 9.66e-08M* and HSD17B inhib 15.8µM*.
For CS(=O)(=O)c1ccc(CNC(=O)[C@@H]2C[C@H]2[C@@H](NP(=O)(c2ccccc2)c2ccccc2)c2ccccc2)cc1 the results were AID923 -2.3%, CRE Fsk mod -15.3%, HADH2 inh -5.9% and HSD17B inhib inconclusive.
`CC(C)C[C@@H](CC(=O)N[C@@H](CCCN)CC(=O)N[C@@H]1CCCC[C@H]1C(=O)N[C@H](CC(=O)N[C@@H](CCC(=O)O)CC(=O)O)Cc1ccccc1)NC(=O)[C@@H]1CNCC[C@H]1N` gave CRE Fsk mod -15.6% and HADH2 inh 14.7%.
COc1ccccc1NC(=O)C1CCCCC1 was read as AID923 -0.7%, A350 autofl inactive, CRE Fsk mod -9.1%, HADH2 inh -7.4%, 4-MU autofl inactive and HSD17B inhib 2.8%.
`CSc1nnc(-c2cc3ccccc3cc2O)n1C` gave AID923 2.4%, A350 autofl 2.58e-07M*, CRE Fsk mod -2.0%, HADH2 inh 31.6µM*, 4-MU autofl 3.27e-07M* and HSD17B inhib 25.1µM*.
`c1ccc(-c2cnnc(SCc3cn4cccnc4n3)n2)cc1` gave AID923 0.9%, A350 autofl 1.59e-07M*, CRE Fsk mod 10µM*, HADH2 inh inconclusive, 4-MU autofl 7.64e-08M* and HSD17B inhib -9.4%.
`COC(=O)c1ccc(C(=O)OC)c(NC(=O)COc2ccccc2OC)c1` gave AID923 4.1%, A350 autofl 4.46e-08M*, CRE Fsk mod 18.6%, HADH2 inh 10µM*, 4-MU autofl 3.96e-08M* and HSD17B inhib inconclusive.
Cc1nc2cc(NC(=O)COc3ccc(C#N)cc3)ccc2n1-c1ccccc1 was read as AID923 -0.2%, A350 autofl inactive, CRE Fsk mod -1.6%, HADH2 inh -6.3%, 4-MU autofl inactive and HSD17B inhib 5.6%.
COc1ccc(CC(=O)N(Cc2cc3cc(OC)ccc3[nH]c2=O)C(C)C)cc1 was read as AID923 -1.7%, A350 autofl 2.82e-07M*, CRE Fsk mod inconclusive, HADH2 inh -13.7%, 4-MU autofl 2.2e-07M* and HSD17B inhib 31.6µM*.
`NC(=O)CSc1nnc(-c2ccncc2)n1-c1ccc(Cl)cc1` gave AID923 -2.8%, CRE Fsk mod -9.1%, HADH2 inh 13.4% and HSD17B inhib 4.7%.
Cc1ccccc1NC(=O)CSc1nc(Nc2ccccc2)nc(N2CCOCC2)n1 was read as AID923 1.2%, A350 autofl inactive, CRE Fsk mod -6.4%, HADH2 inh -8.9%, 4-MU autofl inactive and HSD17B inhib -20.1%.
